The source of these data is PubChem BioAssay.

Activity calls are given as the source filed them.

In assay [1] the test system is Plasmodium falciparum Sir2 (PF13_0152, Sir2A). The assay is described as follows: pfSir2 binders on small-molecule microarrays, primary screen, biochemical, small-molecule microarray, 635 nm fluorescence (AID 1098).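 Note: score merges spot fluorescence intensity with its signal-to-noise ratio.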 As to conditions: small-molecule microarray binding, fluorescence 635 nm; higher = more signal.
Assay [2] can be described thus: small-molecule microarray binders of probe aDKK1, primary screen, biochemical, biotinylated probe, 635/667 nm fluorescence (AID 1099).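 Note: score merges 667nm spot fluorescence with signal to noise across triplicate slides.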 The following applies: higher = more signal.
The nature of assay [3]: small-molecule microarray binders of probe aCHRDL2, primary screen, biochemical, biotinylated probe, 635/667 nm fluorescence (AID 1100). As to conditions: higher = more signal.
Assay [4] in a line: splicing luciferase reporter signal modulators, primary screen, spliceosome inhibition project, cell-based, HEK293, splice +/- reporter (AID 1101).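 Note: HEK293 cells carrying a splicing-competent luciferase reporter gene; test concentration not given here.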 The following applies: luminescence, 24 h, higher = more signal, called active from +8 up or from −8 down.
For assay [5], the target named is Fibroblast growth factor 10 (Homo sapiens) (UniProt O15520). As to the kind of experiment: FGF10 binders on small-molecule microarrays, primary screen, biochemical, small-molecule microarray, 635 nm fluorescence (AID 1102). The following applies: FGF10 binding, fluorescence 635 nm, higher = more signal.
Sequence of Fibroblast growth factor 10 (Homo sapiens) (O15520 whole entry, looked up): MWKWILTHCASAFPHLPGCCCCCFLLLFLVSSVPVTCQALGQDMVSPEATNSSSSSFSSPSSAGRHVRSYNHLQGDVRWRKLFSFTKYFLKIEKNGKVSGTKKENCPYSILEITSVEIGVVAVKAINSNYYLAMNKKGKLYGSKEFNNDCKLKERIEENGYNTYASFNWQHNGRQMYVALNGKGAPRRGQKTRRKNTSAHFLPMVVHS
The subject of assay [6] is glycogen synthase kinase-3 (GSK3A per assay name; protocol says GSK3B). The assay is described as follows: GSK3 binders on small-molecule microarrays, primary screen, biochemical, small-molecule microarray, 635 nm fluorescence, GSK3A (AID 1103). Note: the record names both GSK3A and GSK3B. The following applies: small-molecule microarray binding, fluorescence 635 nm; higher = more signal.
Assay [7] deals with Epidermal growth factor receptor (Homo sapiens) (UniProt P00533). As to the kind of experiment: EGFR binders on small-molecule microarrays, primary screen, biochemical, small-molecule microarray, 635 nm fluorescence (AID 1104).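 Note: score merges 667 nm emission intensity with spot signal to noise over triplicate slides.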 The following applies: EGFR binding, higher = more signal.
Sequence of Epidermal growth factor receptor (Homo sapiens) (P00533 whole entry, looked up): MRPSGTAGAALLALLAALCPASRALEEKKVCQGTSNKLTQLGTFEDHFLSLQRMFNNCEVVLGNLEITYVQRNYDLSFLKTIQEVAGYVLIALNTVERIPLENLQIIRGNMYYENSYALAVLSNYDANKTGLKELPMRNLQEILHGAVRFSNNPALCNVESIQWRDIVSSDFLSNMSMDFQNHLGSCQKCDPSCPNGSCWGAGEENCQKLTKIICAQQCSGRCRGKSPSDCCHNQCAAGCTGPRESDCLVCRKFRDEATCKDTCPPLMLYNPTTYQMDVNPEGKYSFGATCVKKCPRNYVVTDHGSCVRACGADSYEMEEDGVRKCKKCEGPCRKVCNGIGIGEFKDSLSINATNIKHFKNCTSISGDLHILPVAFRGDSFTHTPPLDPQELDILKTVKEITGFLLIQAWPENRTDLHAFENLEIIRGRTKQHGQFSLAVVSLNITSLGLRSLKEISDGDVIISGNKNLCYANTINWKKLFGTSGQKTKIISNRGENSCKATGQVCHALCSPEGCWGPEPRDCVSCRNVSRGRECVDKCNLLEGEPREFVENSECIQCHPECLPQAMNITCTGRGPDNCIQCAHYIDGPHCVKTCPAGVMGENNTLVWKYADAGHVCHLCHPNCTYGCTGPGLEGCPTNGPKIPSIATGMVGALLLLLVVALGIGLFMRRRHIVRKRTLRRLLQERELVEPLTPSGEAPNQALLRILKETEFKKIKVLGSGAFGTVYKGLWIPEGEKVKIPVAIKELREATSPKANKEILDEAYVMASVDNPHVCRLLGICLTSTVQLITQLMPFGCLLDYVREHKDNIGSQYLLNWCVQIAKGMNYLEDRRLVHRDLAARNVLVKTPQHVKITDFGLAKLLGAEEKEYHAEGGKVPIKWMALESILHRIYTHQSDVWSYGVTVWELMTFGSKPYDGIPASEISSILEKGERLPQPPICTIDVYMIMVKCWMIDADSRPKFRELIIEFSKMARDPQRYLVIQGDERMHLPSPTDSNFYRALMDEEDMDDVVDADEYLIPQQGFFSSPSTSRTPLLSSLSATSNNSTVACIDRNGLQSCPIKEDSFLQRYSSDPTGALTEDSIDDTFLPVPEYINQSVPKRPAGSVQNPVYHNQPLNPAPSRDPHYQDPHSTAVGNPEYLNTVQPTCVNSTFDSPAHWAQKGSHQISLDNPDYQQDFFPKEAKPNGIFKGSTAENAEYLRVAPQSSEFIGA
The target in assay [8] is Follistatin-related protein 3 (Homo sapiens) (UniProt O95633). As to the kind of experiment: FSTL3 binders on small-molecule microarrays, primary screen, biochemical, small-molecule microarray, 635 nm fluorescence (AID 1105).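 Note: score merges emission near 667 nm and signal to noise per printed spot across three slides.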 The following applies: FSTL3 binding, higher = more signal.
Sequence of Follistatin-related protein 3 (Homo sapiens) (O95633 whole entry, looked up): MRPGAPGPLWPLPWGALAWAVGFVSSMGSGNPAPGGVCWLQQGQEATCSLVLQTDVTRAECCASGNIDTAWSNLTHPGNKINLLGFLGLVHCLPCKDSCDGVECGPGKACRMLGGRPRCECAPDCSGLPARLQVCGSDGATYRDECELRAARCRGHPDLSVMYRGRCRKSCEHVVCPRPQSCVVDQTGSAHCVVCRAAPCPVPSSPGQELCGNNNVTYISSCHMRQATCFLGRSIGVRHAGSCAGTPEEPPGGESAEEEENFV
The target of assay [9] is Dickkopf-related protein 1 (Homo sapiens) (UniProt O94907). As to the kind of experiment: DKK1 binders on small-molecule microarrays, primary screen, biochemical, small-molecule microarray, 635 nm fluorescence scan (AID 1106).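 Note: score merges emission near 667 nm with signal to noise over three replicate slides.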 The following applies: DKK1 binding, higher = more signal.
Sequence of Dickkopf-related protein 1 (Homo sapiens) (O94907 whole entry, looked up): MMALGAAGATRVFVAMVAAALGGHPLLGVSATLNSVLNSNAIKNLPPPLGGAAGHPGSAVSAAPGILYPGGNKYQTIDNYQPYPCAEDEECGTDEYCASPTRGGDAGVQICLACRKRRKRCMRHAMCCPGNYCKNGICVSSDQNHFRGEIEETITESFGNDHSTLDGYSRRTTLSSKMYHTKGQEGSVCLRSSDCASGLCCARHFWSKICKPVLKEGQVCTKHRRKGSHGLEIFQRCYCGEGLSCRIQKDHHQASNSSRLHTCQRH
Assay [10] relates to Inhibin beta A chain (activin A). The assay is described as follows: INHBA (activin A) binders on microarrays, primary screen, biochemical, small-molecule microarray, 635 nm fluorescence scan (AID 1107).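 Note: mouse activin A protein probed at 4.33 µg/mL on printed slides; score merges bound-protein fluorescence near 667 nm with spot signal-to-noise.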 The following applies: small-molecule microarray binding, higher = more signal.
Assay [11] deals with Human papillomavirus type 1a protein E7 (residues 44-93). As to the kind of experiment: HPV1a E7 fragment binders on microarrays, primary screen, biochemical, small-molecule microarray, residues 44-93, 635 nm fluorescence (AID 1108).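 Note: E7 fragment applied at 1 µg/mL in TBST for 1 h at 4 C; score combines spot fluorescence with its signal to noise ratio.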 The following applies: small-molecule microarray binding, fluorescence 635 nm; higher = more signal.
The nature of assay [12]: modulators of HCV replicon luciferase signal, primary screen, HCV replication inhibitor project, Huh7 cells, luciferase reporter (AID 1109).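 Note: huh7 hepatoma cells harbouring a luciferase neomycin HCV replicon reporter; luciferase luminescence as measure of HCV replicon replication; test concentration not given here.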 As to conditions: 48 h, higher = more signal. (In general: A replicon is a self-replicating genome or part of one, used to study replication in cells.)
The target in assay [13] is Left-right determination factor 2 (Homo sapiens) (UniProt O00292). The assay is described as follows: LEFTY2 binders on small-molecule microarrays, primary screen, biochemical, small-molecule microarray, 635 nm fluorescence scan (AID 1110). The following applies: LEFTY2 binding, higher = more signal.
Sequence of Left-right determination factor 2 (Homo sapiens) (O00292 whole entry, looked up): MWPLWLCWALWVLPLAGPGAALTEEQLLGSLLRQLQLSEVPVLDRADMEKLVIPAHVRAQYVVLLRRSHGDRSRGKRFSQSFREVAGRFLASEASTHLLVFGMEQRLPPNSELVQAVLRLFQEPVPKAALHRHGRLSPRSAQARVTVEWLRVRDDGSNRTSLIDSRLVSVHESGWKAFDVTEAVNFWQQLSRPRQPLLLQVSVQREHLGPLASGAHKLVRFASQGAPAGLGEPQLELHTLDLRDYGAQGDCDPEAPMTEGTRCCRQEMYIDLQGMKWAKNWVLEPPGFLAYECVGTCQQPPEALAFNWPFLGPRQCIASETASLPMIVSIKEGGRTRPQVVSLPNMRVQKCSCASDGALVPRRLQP
Assay [14] concerns the target Calmodulin-1 (Homo sapiens) (UniProt P0DP23). The assay is described as follows: CALM1 binders on microarrays, EGTA buffer, profiling panel, biochemical, small-molecule microarray, Cy5-labelled CALM1 (AID 1111).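 Note: labelled calmodulin applied in Tris saline Tween buffer holding calcium plus EGTA and DTT.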 As to conditions: Cy5-CALM1 binding fluorescence, higher = more signal.
For assay [15] the target is unchanged. The assay is described as follows: calcium-bound CALM1 binders on microarrays, profiling panel, artefact control for SMM control-protein annotation, biochemical, small-molecule microarray, Cy5-labelled CALM1, plus calcium (AID 1112).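 Note: score merges spot fluorescence with signal to noise from triplicate slides.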 As to conditions: Cy5-CALM1 binding fluorescence, higher = more signal.
Assay [16] in a line: small-molecule microarray binders of probe aWnt5a, primary screen, biochemical, biotinylated probe, 635/667 nm fluorescence (AID 1113).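 Note: score merges 667 nm fluorescence intensity with signal-to-noise per printed feature.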 The following applies: higher = more signal.
The nature of assay [17]: small-molecule microarray binders of probe aShh, primary screen, biochemical, biotinylated probe, 635/667 nm fluorescence (AID 1114).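 Note: probe is biotin-labelled aShh protein from a stem cell growth factor screen; measures binding of labelled protein to compounds printed on the slide; score merges feature fluorescence at 667 nm with signal-to-noise.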 The following applies: higher = more signal.
A short description of assay [18]: small-molecule microarray binders of probe aNog, primary screen, biochemical, biotinylated probe, 635/667 nm fluorescence (AID 1115).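 Note: probe is biotinylated aNog protein used at 0.15 µg/mL for 1 h at 4 C; z-score combines 667 nm fluorescence of each spot with its signal to noise.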 The following applies: higher = more signal.
Assay [19] concerns the target Torsin-1A-interacting protein 1 (Homo sapiens) (UniProt Q5JTV8). As to the kind of experiment: LAP1 binders from COS7 cell lysate, primary screen, small-molecule microarray, 635/667 nm fluorescence (AID 1116). The following applies: COS7-hLAP1 lysate binding, 635 nm fluorescence, higher = more signal.
Assay [20] deals with Alpha-bungarotoxin (Bungarus multicinctus) (UniProt P60615). As to the kind of experiment: alpha-bungarotoxin binders on microarray, profiling panel, artefact control for SMM control protein annotation, biochemical, small-molecule microarray, Alexa647 label, 635/667 nm fluorescence (AID 1117). As to conditions: alpha-BTX-A647 binding fluorescence, higher = more signal.
Sequence of Alpha-bungarotoxin (Bungarus multicinctus) (P60615 whole entry, looked up): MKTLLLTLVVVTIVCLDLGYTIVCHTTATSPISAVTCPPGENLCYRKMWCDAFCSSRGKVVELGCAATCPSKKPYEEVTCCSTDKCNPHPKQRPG

Sequence of Torsin-1A-interacting protein 1 (Homo sapiens) (Q5JTV8 whole entry, looked up): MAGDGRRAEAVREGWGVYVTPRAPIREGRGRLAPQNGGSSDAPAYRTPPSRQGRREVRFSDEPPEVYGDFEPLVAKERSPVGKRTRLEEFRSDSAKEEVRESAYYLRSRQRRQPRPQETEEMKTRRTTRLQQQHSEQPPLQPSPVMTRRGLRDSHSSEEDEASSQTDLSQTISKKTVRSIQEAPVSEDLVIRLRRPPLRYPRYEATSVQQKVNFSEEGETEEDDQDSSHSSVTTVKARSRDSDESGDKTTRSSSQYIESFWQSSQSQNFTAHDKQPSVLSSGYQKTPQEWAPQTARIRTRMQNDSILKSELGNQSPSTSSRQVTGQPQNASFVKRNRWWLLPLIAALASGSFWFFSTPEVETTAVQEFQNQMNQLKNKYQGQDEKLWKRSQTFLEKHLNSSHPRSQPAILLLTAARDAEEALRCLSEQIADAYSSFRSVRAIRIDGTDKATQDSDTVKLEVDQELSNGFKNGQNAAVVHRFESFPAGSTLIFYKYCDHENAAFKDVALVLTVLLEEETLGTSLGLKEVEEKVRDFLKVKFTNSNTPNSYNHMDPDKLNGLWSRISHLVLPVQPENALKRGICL

As for `C=CCOC(=O)[C@H]1[C@@H]2C(=O)O[C@@H](c3ccccc3)[C@@H](c3ccccc3)N2[C@@H](c2ccc(OCCOC(=O)[C@H]3C[C@H]4C(=O)NCC(=O)N4[C@H]3c3ccc(O)cc3)cc2)[C@]12C(=O)Nc1ccccc12`, the composite z-score in assay [1] worked out at 1.33; in assay [2] it was 0.101; in assay [3], 0.116; in [5], 1.28; in assay [6], 1.3; in assay [7], 0.756. Moreover, the composite z-score in assay [8] amounted to 1.23; in assay [9], 0.974; in assay [10], 0.511; in assay [11], 1.44; in [13], 0.506; in assay [14], 1.18. Besides, the composite z-score was -0.237 in assay [15]; -0.0758 in [16]; -0.16 in assay [17]; -0.217 in assay [18]; 1.05 in assay [19]; 1.77 in [20]. Further, the z-score is 0.417 (inactive) in [4] and -2.07 in assay [12].
Consider `C[C@]1(C(=O)NCC(F)(F)F)c2ccccc2C(=O)N(Cc2cc(C(F)(F)F)cc(C(F)(F)F)c2)[C@H]1c1ccc(CO)cc1`, for which the composite z-score was 0.786 in assay [1]; 0.338 in [2]; 0.543 in assay [3]; -0.2 in [5]; -0.447 in [6]; -0.654 in assay [7]. Also, the composite z-score was -0.695 in assay [8]; -0.399 in assay [9]; -0.497 in assay [10]; 0.454 in [11]; -0.544 in assay [13]; -0.136 in [14]. In addition, the composite z-score is 0.331 in assay [15]; -0.0346 in [16]; -0.0146 in assay [17]; 0.231 in [18]; 0.173 in [19]; 0.342 in assay [20]. The results for the z-score in [4] and in assay [12] were 0.272 (inactive) and -0.1, respectively.
`Cc1c(NC(=O)/C(C#N)=C/C=C/c2ccc([N+](=O)[O-])cc2)c(=O)n(-c2ccccc2)n1C`: the composite z-score stood at 1.18 in assay [1]; 1.24 in assay [2]; 0.761 in [3]; 1.19 in assay [5]; 1.15 in [6]; 0.404 in assay [7]. Further, the composite z-score came to 1.21 in assay [8]; 0.534 in [9]; 0.256 in [10]; 0.572 in assay [11]; 0.328 in assay [13]; 1.97 in assay [14]. Besides, the composite z-score in [15] is 0.72; in assay [16], -0.0792; in assay [17], -0.0769; in assay [18], 0.457; in [19], 1.37; in [20], 1.13. The z-score was 0.652 (inactive) in assay [4] and -1.71 in [12].
In the case of `COC(=O)[C@H]1N=C(c2ccc(OCCCO)cc2)O[C@H]1c1ccccc1N=[N+]=[N-]`, the composite z-score in [1] was 1.08; in assay [2] it was 0.927; in assay [3] it was 1.34; in assay [5], -0.0781; in assay [6], 0.205; in [7] it was -0.454. Moreover, the composite z-score in assay [8] is -0.359; in assay [9], -0.529; in [10], 1.21; in [11], 1.05; in [13], -0.223; in [14] it was 0.203. In addition, the composite z-score in [15] was 0.28; in [16] it was 0.16; in assay [17] it was 0.468; in assay [18], 1.29; in assay [19] it was 0.451; in [20], 1.08. The figures for the z-score in assay [4] and in [12] were -0.977 (inactive) and -1.78, respectively.
Turning to `O=C1O[C@H](c2ccccc2)[C@H](c2ccccc2)N2[C@H]1[C@@H](C(=O)N1CCN(c3ncccn3)CC1)[C@]1(C(=O)Nc3ccc(C#CC4(O)CCCCCC4)cc31)[C@H]2c1ccc(O)cc1`, the composite z-score in [1] was 1.54; in assay [2] it was 0.111; in [3], -0.156; in assay [5] it was 0.989; in assay [6], 1; in assay [7], 0.241. In addition, the composite z-score in assay [8] is 0.764; in [9] it was 0.185; in [10] it was 0.0022; in assay [11], 1.07; in assay [13], 0.15; in assay [14] it was 1.14. Also, the composite z-score is 0.792 in assay [15]; -0.0037 in [16]; 0.106 in assay [17]; -0.0496 in assay [18]; 0.679 in assay [19]; 2.18 in assay [20]. In addition, the z-score in assay [4] is -0.262 (inactive); in assay [12] it was -0.317.
Take `CC(C)(C)OC(=O)CC[C@]1(C(N)=O)N=C(c2ccc(OCCCO)cc2)O[C@H]1c1ccccc1N=[N+]=[N-]`: the composite z-score in assay [1] was 0.793; in assay [2], 0.929; in [3], 0.975; in [5] it was 1.5; in assay [6], -0.0657; in assay [7], -0.204. Moreover, the composite z-score in assay [8] was 0.0699; in assay [9], -0.307; in assay [10], 1.23; in [11], 0.97; in assay [13], -0.143; in assay [14], 1.53. Besides, the composite z-score in [15] is 1.1; in [16], 0.0371; in assay [17], 0.232; in [18], 0.886; in assay [19] it was 0.791; in assay [20], 1.43. Besides, the z-score in assay [4] is -1.24 (inactive); in assay [12], 0.697.
